These results are taken from PubChem BioAssay.

Where “and” joins values, the source holds several entries; their conditions need not be identical. Equal values may be shown once. Some structures have more than one record in an assay (separate samples or runs), and their calls can disagree. Calls of active or inactive are those of the source.

The nature of this assay: budding yeast growth changes without added modifier – OD600, strain BY4716, 24 h, basal condition, primary screen (AID 1173). The conditions noted are these: S. cerevisiae BY4716 growth, OD600, 24 h; higher = more signal, called active from +8 up or from −8 down.
As to `CO[C@H]1COC(=O)CC=C[C@@H](C)COC(=O)[C@H](CCSC)NC(=O)CC=C[C@@H]1C`, the z-score is -0.92 (inactive) and -2.28 (inactive).
Then `C=CCN(CCCCC)C(=O)C1N(C(C)(C)CO)C(=O)C2C(C(=O)O)C3C=CC21O3` (centres undefined), with 0.579 (inactive) and -0.295 (inactive); and `C=CCN1C(=O)[C@]2(O[C@H](CCn3cc(CCO)nn3)[C@@H]([Si](C)(C)c3ccc(OC)cc3)[C@@H]2C)c2cc(N3C(=O)c4cccc5cccc3c45)ccc21`, with 1.99 (inactive) and 1.56 (inactive); and `CCC[C@@H]1C[C@@]1(CCC)[C@@H](NC(=O)c1ccc(-c2ccccc2)cc1)c1cccc(Cl)c1`, with 0.0143 (inactive) and 1.49 (inactive).
Turning to `C[C@@H]1CC[C@H]2C(=O)O[C@H](CN=[N+]=[N-])CN2[C@H]1c1ccc(Br)cc1`, the z-score is -3.44 (inactive) and -4.5 (inactive).
`C[C@@H]1CN2[C@@H](CC[C@@H](C)[C@@H]2c2ccc(Br)cc2)C(=O)O1`: the z-score is 0.214 (inactive) and -2.02 (inactive).
Then `COc1ccc(O[C@H]2C=C[C@@H](c3ccccc3)O[C@@H]2COC(=O)CCC(C)=NO[C@H](C)c2cn([C@H](CO)Cc3ccccc3)nn2)cc1`, with 0.496 (inactive) and 1.83 (inactive).
For `CON(C)C(=O)c1nnc2c3ccccc3n(S(=O)(=O)c3ccc(C)cc3)c2n1`, the z-score was -0.148 (inactive) and -0.378 (inactive).
Then `COc1ccc(COC(=O)NN=C2C[C@@H](O)[C@@H](O)[C@@H]3[C@@H]4C(=O)N(C(C)(C)C)C(=O)[C@@H]4CC[C@H]23)cc1`, with -1.8 (inactive); and `COC(=O)C1=C(C)N(Cc2ccccc2)[C@]23O[C@](C(=O)OC)(C(=O)N2[C@@H]1c1ccccc1)[C@@H](C(=O)OC)[C@H]3C(=O)OC`, with 0.583 (inactive) and -0.704 (inactive).
Turning to `C[C@@H]1CC[C@H]2C(=O)NC[C@@H](O)CN2[C@H]1c1ccc(Br)cc1`, the z-score was -0.228 (inactive) and -0.64 (inactive).
In the case of `C#CCCCON=C1C[C@@H](O)[C@@H](O)[C@@H]2[C@@H]3C(=O)N(C4CCCCC4)C(=O)[C@@H]3CC[C@H]12` it was -0.248 (inactive); in that of `C[C@@H]1CC[C@@H](C(=O)O)N[C@H]1c1ccc(-c2ccco2)cc1`, -0.319 (inactive); in that of `C=CCN(C(=O)C1N(C(C)(C)CO)C(=O)C2C(C(=O)O)C3C=CC21O3)C(C)(C)C` (centres undefined), 1 (inactive) and 0.053 (inactive).
On to `C=CCN(C(=O)C(c1cccs1)N(C(=O)/C=C\C(=O)O)c1ccc(CCO)cc1)C(C)(C)C` (centres undefined), for which the z-score is -2.06 (inactive) and -0.483 (inactive).
Take `Cc1ccc(S(=O)(=O)N[C@H]2COC(=O)[C@@H](Cc3ccccc3)NC(=O)[C@@H](C)COC(=O)CC=C[C@@H]2C)cc1`: the z-score is -0.207 (inactive) and -0.631 (inactive).
In the case of `CC(C)[Si]1(C(C)C)OCc2cc(CCCc3cc4c(c(CCc5ccccc5)n3)[Si](C(C)C)(C(C)C)OC4)nc(CCc3ccccc3)c21`, the z-score was -15.4 (active) and 0.852 (inactive).
Then `O=c1n(-c2ccccc2)c(=O)n2n1CC[C@@H]1C(=NOC[C@@H](O)COCc3ccco3)[C@H]3O[C@H]3[C@@H](O)[C@@H]12`, with -0.428 (inactive) and 0.804 (inactive).
Regarding `O=C1C[C@]2(c3ccc([N+](=O)[O-])cc3)C(=O)N(Cc3ccccc3)c3cc(CO)ccc3[C@H]2N1C1CCCCC1`, the z-score is -0.0998 (inactive) and -0.919 (inactive).
In the case of `CCOC(=O)[C@H](CC(C)C)NC(=O)CCC1CC(OC(=O)NCc2cccc3ccccc23)CC2(CCCC(COC(=O)NCc3ccccc3)O2)O1` (some centres undefined), the z-score is -1.76 (inactive).
Then `CCOC(=O)c1ccc(NC(=O)O[C@H]2[C@H](OC(=O)Nc3ccccc3)[C@H](OC(=O)Nc3ccccc3)[C@@H](OC)O[C@@H]2CO)cc1`, with 0.645 (inactive) and -0.301 (inactive); and `CC[C@@H]1C(Sc2ccccc2)C(C(=O)O)[C@H](c2ccc(C)cc2)N1S(=O)(=O)c1ccc(C)cc1` (some centres undefined), with -0.28 (inactive) and -1.3 (inactive); and `CCCC[C@@H]1CN2[C@@H](CC[C@@H](C)[C@@H]2c2ccc(Br)cc2)C(=O)O1`, with -1.57 (inactive) and -1.39 (inactive).
As for `C=CCN(CCCCC)C(=O)C(c1cccs1)N(C(=O)/C=C\C(=O)O)c1ccc(CCO)cc1` (centres undefined), the z-score was -0.238 (inactive) and -0.173 (inactive).
Regarding `C=C(C)C(=O)OC[C@@H]1CN2[C@@H](CC[C@@H](C)[C@@H]2c2ccc(Br)cc2)C(=O)O1`, the z-score is -3.12 (inactive).
Then `COC(=O)C1=C2N(Cc3ccccc3)C(C)=C(C(=O)OC)[C@@H](c3ccccc3)N2C(=O)[C@](O)(C(=O)OC)C1`, with -0.875 (inactive) and -0.828 (inactive).
In the case of `C=C[C@@H](C)[C@@H](O)c1ccc(OCCO)cc1` it was -3.96 (inactive) and -2.81 (inactive).
Then `C=CCN(Cc1ccccc1)C(=O)C1N(C(C)(C)CO)C(=O)C2C(C(=O)O)C3C=CC21O3` (centres undefined), with 0.424 (inactive) and -0.874 (inactive); and `C=CCN(C(=O)C1N(C(C)(C)CO)C(=O)C2C(C(=O)O)C3C=CC21O3)c1ccc(OC)cc1` (centres undefined), with -0.684 (inactive) and 0.362 (inactive).
As to `COC(=O)c1c2oc(c1C(=O)OC)C(=O)N[C@@H](Cc1ccccc1)Cn1cc(nn1)C1(CCCCC1)NC(=O)N[C@H](CO)CC2`, the z-score is -4.6 (inactive) and 0.628 (inactive).
In the case of `C=C[C@H](C)[C@H](O)c1ccc(O)c2ccccc12` it was -8.01 (active) and -8.42 (active); in that of `CCOC(=O)C[C@H]1[C@H](OC(=O)c2ccccc2-c2ccccc2)[C@@H](NC(=O)Cc2ccc(OC)cc2)c2cc(OCCCO)ccc2N1C(=O)c1ccc2ccccc2n1`, -1.31 (inactive) and -0.5 (inactive).
Consider `CC(C)OC(=O)C=C1C[C@@H](c2ccccc2)O[C@@H](c2ccccc2)O1`, for which the z-score is -1.21 (inactive) and -0.385 (inactive).
In the case of `COC(=O)C1=C(C)N(Cc2ccccc2)C2=C(C(=O)c3ccccc3)[C@H](c3ccccc3)[C@@](O)(C(=O)OC)C(=O)N2[C@@H]1c1ccccc1` it was -1.07 (inactive) and -0.683 (inactive); in that of `COC(=O)[C@@]1(Cc2ccc(F)cc2)[C@H]2c3cc(C(=O)N4CCCC4)n(Cc4c(CO)[nH]cc(C)c4=O)c3C[C@H]2CN1C(=O)c1ccccc1`, 1.61 (inactive) and 2.35 (inactive).
For `C[N+](C)(C)CCCCCCNC(=O)[C@H]1C[C@H]2C(=O)N[C@@H](CCCC[N+](C)(C)C)C(=O)N2[C@H]1c1ccc(O)cc1`, the z-score was -0.214 (inactive) and 0.205 (inactive).
`CC(CO)N1C(=O)[C@@H]2C3C(=O)OCCC=C[C@H]3OC23C=CCN(CCN2CCOCC2)C(=O)[C@@H]13` (some centres undefined): the z-score was 0.401 (inactive) and 0.191 (inactive).
In the case of `CCCC[C@@H]1CN2[C@H](c3ccc(Br)cc3)[C@@H](C)CC[C@H]2C(=O)O1` it was -1.99 (inactive) and -1.8 (inactive).
In the case of `CO[C@H]1COC(=O)CC=C[C@H](C)[C@H](OC)COC(=O)[C@@H](C)COC(=O)CC=C[C@@H]1C` it was -0.415 (inactive) and -1.07 (inactive).
